High-throughput results deposited in PubChem BioAssay by several laboratories.
This is a sample that favours compounds with a hit; in the whole collection about 4.5% have one here.
EBNA-1 inh – blocks EBNA-1 binding to DNA | EBNA-1 DNA binding, fluorescence polarization | inhibition, % at 14.8 µM | hit rate 0.34% among 300,000 | AID 1950; in the data active means inhibition above about 28%
GRIN3A LBD mod – modulators (binders) of human NR3A ligand-binding domain; hit rate 2.5% among 340,000; NR3A LBD differential scanning fluorimetry, Tm shift; 0% = protein alone, 100% = glycine-bound protein; Tm shift relative to glycine control, % at 25 µM; AID 1259313;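 active means melting temperature shift of at least 10% of the positive control shift, at one fixed dose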
dFosB act – activators of mouse delta FosB homodimer. activation, % at 25 µM. P13346. AID 493131. purified delta FosB, TAMRA-CDK5 oligo fluorescence polarization; percent of positive-control signal above neutral wells. hit rate 0.99% among 340,000;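 active means mean activation above about 17%, with every replicate also reaching it, limit read from the data, passing the limit was not always enough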
TPT1 inh – C. albicans TPT1 enzyme inhibition. recombinant caTPT1, FP RNA substrate dephosphorylation. inhibition, % at 5 µM. hit rate 0.81% among 300,000. AID 1962;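 active means inhibition above the mean of all tested compounds plus 3 SD, set per screening campaign, cut at about 24% in these data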;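 further: plate controls were DMSO alone for no effect and ferristatin control at 100 nM for full effect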
ZTA DNA inh – blocks Epstein-Barr virus ZTA, an EBNA-1 counter-screen. P03206. inhibition, % at 11 µM. ZTA-DNA binding, fluorescence polarization. hit rate 0.15% among 320,000; in the data active means inhibition above about 33%
Target sequence (P03206 whole entry, looked up): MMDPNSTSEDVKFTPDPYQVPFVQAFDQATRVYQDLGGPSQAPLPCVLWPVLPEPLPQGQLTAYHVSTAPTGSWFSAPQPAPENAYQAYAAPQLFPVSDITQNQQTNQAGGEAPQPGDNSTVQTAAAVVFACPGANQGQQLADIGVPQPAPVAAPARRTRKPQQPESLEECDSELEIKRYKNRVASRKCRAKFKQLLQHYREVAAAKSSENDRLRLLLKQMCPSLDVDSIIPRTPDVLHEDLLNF
Rpn11 block – Rpn11 (human) deubiquitinase inhibition; O00487; human 26S proteasome, Ub4-pepOG fluorescence polarization; 20S core pre-blocked with epoxomicin; inhibition, % at 20 µM; hit rate 0.59% among 360,000; AID 588493;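 active means inhibition at 20 µM, scaled to each plate's controls, above about 33%, limit read from the data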
Target sequence (O00487 whole entry, looked up): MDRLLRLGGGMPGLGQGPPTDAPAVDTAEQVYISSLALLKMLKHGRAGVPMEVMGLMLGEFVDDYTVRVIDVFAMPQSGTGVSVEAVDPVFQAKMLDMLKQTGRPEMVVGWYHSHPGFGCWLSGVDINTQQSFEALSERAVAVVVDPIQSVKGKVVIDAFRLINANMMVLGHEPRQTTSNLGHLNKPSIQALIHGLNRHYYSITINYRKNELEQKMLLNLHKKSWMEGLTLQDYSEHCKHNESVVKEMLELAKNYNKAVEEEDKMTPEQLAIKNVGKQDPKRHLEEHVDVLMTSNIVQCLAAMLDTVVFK
* marks the source's active call; other numbers are inactive results; x = not tested or not shown; + = active, no number; ! = not active in a repeat.

SMILES	EBNA-1 inh	GRIN3A LBD mod	dFosB act	TPT1 inh	ZTA DNA inh	Rpn11 block
CCOc1cc(-c2sc(Nc3ccc(CC)cc3)n[n+]2-c2ccccc2)ccc1OC	-6	1	4	1	0	-3
O=C(Nc1ccccc1)Nc1nnc(/C=C/c2ccccc2Cl)s1	3	37*	0	5	1	4
Cc1ccc(NC(=O)c2cc3ccccc3o2)cc1Cl	x	35*	-8	x	x	0
O=S(=O)(Nc1ccncc1Cl)c1ccc2ccccc2c1	-3	-1	-12	-1	2	4
CC(=O)Nc1ccc(NC(=O)CSc2nnc(NC(=O)c3ccc(Br)o3)s2)cc1	1	16*	-4	-1	5	6
NC(=S)N=Nc1c(O)n(C2OC(=O)c3ccccc32)c2ccccc12 (stereo not given)	-2	-12	26*	-5	-16	7
COc1cccc(Nc2nc(-c3sc(C)nc3C)cs2)c1	6	12*	-12	0	8	0
CC(C)Oc1cccc(C(=O)NC(=S)Nc2ccccc2N2CCOCC2)c1	-3	20*	-3	-3	2	9
CCCCCNC(=O)C(C#N)c1nc2ccccc2nc1N1CCCC1 (stereo not given)	5	-3	2	-55	1	-10
C#CCOCCOCCOCCNc1nc(N2CCOCC2)nc(N2CCN(C(=O)CCCCCCCCCCNC(=O)[C@@H]([C@H](C)CC)n3cc(CCCCCN)nn3)CC2)n1	-3	2	6	-1	2	-6
COc1cccc(C2c3c(oc4ccc(Cl)cc4c3=O)C(=O)N2c2cc(C)on2)c1OC (stereo not given)	3	11*	0	-1	-12	2
CC[n+]1c(/C=C/c2ccc(N(C)C)cc2)ccc2ccccc21	4	-1	53*	9	11	17
COc1ccc(C(N)=O)c(OCC(=O)Nc2cc(C)on2)c1	x	15*	5	x	-21	-2
Nc1n[nH]c(C2CC2)c1N=Nc1ccc(Cl)c(Cl)c1	-3	33*	x	0	3	-4
Cc1ccc(C)c(NCCC#N)c1	-10	-3	-5	-2	-11	7
O=C(Nc1ccc(F)cc1)Nc1csc2ccccc12	-3	34*	x	0	4	-2
Cc1ccc(NC(=O)CSc2nccn2Cc2ccco2)c(C)c1	-8	3	-1	0	-5	6
O=C(Nc1ccc(F)cc1)c1ccccc1F	2	1	-2	3	16	-6
CC(=O)Nc1ccc(NC(=O)Cn2cnc3c(nnn3Cc3ccc(F)cc3)c2=O)cc1	5	3	10	-3	4	-1
CC(/C=C/c1cccc([N+](=O)[O-])c1)=N\NC(=O)c1ccncc1	6	-1	8	-3	13	-6
CCOC(=O)c1c(C)[nH]c(C(=O)OCC(=O)Nc2ccc(Cl)cn2)c1C	x	1	-9	x	-3	8
CN1CCN(c2nc(C#N)cc(-c3ccccc3)n2)CC1	-1	11*	-5	-5	11	-3
Cc1noc(C)c1S(=O)(=O)N1CCC(C(=O)NCCc2ccc(S(N)(=O)=O)cc2)CC1	-2	11*	-4	-1	-1	0
CCNC(=S)Nc1ccc(C)c(S(=O)(=O)Nc2ccccc2OC)c1	2	0	-3	-5	11	-8
CCN1CCN(c2nc3c(C)cccn3c(=O)c2/C=C(\C#N)S(=O)(=O)c2ccc(C)cc2)CC1	-1	-19	0	2	-4	11
SMILES	EBNA-1 inh	GRIN3A LBD mod	dFosB act	TPT1 inh	ZTA DNA inh	Rpn11 block
Cc1ccc(-n2c(C)cc(C3N=C(N)Nc4nc5ccccc5n43)c2C)c(C)c1 (stereo not given)	-5	-23	65*	1	-11	11
Cc1ccc(NC(=O)C2SC(=Nc3ccccc3)C(C(=O)Nc3ccc(Cl)cc3)=C2N)cc1 (stereo not given)	x	17*	-8	x	x	2
O=C(NCCCN1CCOCC1)C(C(=O)NCCCN1CCOCC1)c1ncc(C(F)(F)F)cc1Cl	0	3	-2	-5	-8	0
NC(=O)c1ccc(NS(=O)(=O)c2ccc3ccccc3c2)cc1	-3	12*	2	0	-17	-1
CCSc1cc(N2CCCC2)nc(-c2ccc(C)cc2)n1	4	15*	-8	-1	13	-6
O=S(=O)(c1ccccc1)N1CCN(C(=S)Nc2ccc(F)cc2)CC1	1	-1	-10	-1	9	-10
CN(C)S(=O)(=O)c1cccc(NC(=S)NCc2ccco2)c1	-1	-1	-6	-1	-7	-2
Cc1ccc(C(=O)NCc2ccc3c(c2)OCO3)cc1	3	-2	1	0	1	3
O=C(N/N=C\c1ccc(Cl)s1)c1ccc(Cn2cccn2)o1	-7	1	1	-3	-19	3
COc1ccc(NC(=S)N(CCCN2CCCC2)Cc2cccn2Cc2ccc(Cl)cc2)cc1Cl	-1	-2	48*	-3	9	2
CCCc1nc2sc3ccccc3c(=O)c2c(=O)n1Cc1ccc(OC)cc1	5	15*	x	1	4	7
O=C(/C=C/c1cccs1)Nc1ccncc1	0	-7	-9	2	-2	4
CCN1C(=O)[C@H]2[C@@H](c3ccc(-c4ccccc4)c(OC)c3)N[C@@](CC(C)C)(C(=O)OC)[C@H]2C1=O	x	-5	1	x	x	4
CC(C#Cc1ccc2c(c1)COc1c3ccccc3nn1-2)OC(C)(C)C (stereo not given)	-2	2	-5	3	2	6
O=C1CC(N(CCc2ccccc2)C(=S)Nc2ccccc2)C(=O)N1c1ccccc1 (stereo not given)	2	17*	-1	2	-2	6
COc1ccc2oc(C(=O)OCC(=O)Nc3ccc(OC)c(S(N)(=O)=O)c3)c(C)c2c1	6	0	-12	3	-6	2
Cc1ccccc1/C=N/n1c(-c2ccccn2)n[nH]c1=S	-5	11*	-2	-2	-4	4
Cc1ccc(C(=O)/C=C/Nc2ccc3c(c2)OCO3)cc1	-3	17*	-6	9	21	7
Cc1ccc([C@@H]2[C@@H]3C(=O)N(c4ccccc4)C(=O)[C@@H]3[C@]3(Cc4ccccc4)C(=O)N(CC4CC4)CC(=O)N23)o1	-6	18*	6	2	5	-2
Cc1cnc(Sc2ncccc2[N+](=O)[O-])nc1	5	-5	-2	-4	-2	6
CCN(CC(=O)NC1CCS(=O)(=O)C1)S(=O)(=O)c1ccc(C)cc1C (stereo not given)	-7	-3	2	-1	-10	3
CN(C)c1ccc(/C=N/N2C(=S)SC(C)(C)C2N(O)C(=O)Nc2ccc([N+](=O)[O-])cc2)cc1 (stereo not given)	1	11*	-3	-5	-1	-2
CCOC(=O)Nc1ccc2c(CN(C)Cc3ccc(F)cc3)cc(=O)oc2c1	-4	14*	-2	-1	-18	4
